Assay results published in PubChem BioAssay (Tox21).
Results filed as inconclusive are left out. Entries that show only a call come without a potency. Some compounds were tested as several samples or in several runs, with calls that do not always agree. Calls of active or inactive are those of the source. Calls follow the shape of the dose curve; as a rule, active = well fitted inhibition curve with a large enough effect in the repeat runs; inconclusive = weak or mixed curves, or effect the other way; inactive = no such curve, though single readings can be large or run the other way.

Assay: qHTS assay to identify small molecule antagonists of the retinoic acid receptor (RAR) signaling pathway (AID 1159552; also: nearly all actives have a fitted effect of over 50% in size)
Conditions: C3RL4 RARE luciferase reporter, retinol-stimulated, 6 h; series mostly up to 92.4 µM
Source text: National Center for Advancing Translational Sciences [NCATS]
NIH Chemical Genomics Center [NCGC]
U.S. Environmental Protection Agency [EPA]
National Institutes of Environmental Health Sciences [NIEHS]
National Toxicology Program [NTP]
U.S. Food and Drug Administration [FDA]
All-trans Retinoic acid (atRA) is the potent natural metabolite of retinol and plays an important role in normal embryonic development and maintenance of cellular phenotype in adult animals. atRA is the activating ligand for the retinoic acid receptors (RARs) which form heterodimers with retinoid X receptors (RXRs) on the retinoic acid response element (RARE). Through activation of the RAR/RXRs nuclear receptors, atRA regulates the transcription of a large number of protein-coding genes and regulatory RNAs. Intracellular levels of atRA are controlled by the retinol signaling pathway (RSP) that regulates the biosynthesis and catabolism of atRA to maintain physiological levels. Chemicals that interfere with the RSP can cause abnormal intracellular levels of atRA and therefore are potential developmental toxicants. To assess compounds for the potential adverse effect on embryonic development through interfering with retinol signaling, a cell-based RARE luciferase reporter gene assay was used. C3RL4 cell line (OARSA/CFSAN/FDA, Laurel, MD) was used to screen Tox21 10K compound library for identifying inhibitors of the RSP.
Tox21 Assay Protocol Summary:
C3RL4 cells were seeded at 1,000/well in 4 uL of assay medium into white solid 1,536-well tissue culture plates (Greiner Bio-One North America Inc. Monroe, NC) using a Multidrop Combi (Thermo Scientific, Waltham, MA) dispenser. After incubation at 37 C and 5% CO2 for an overnight, 23 nL of compounds dissolved in DMSO, positive control or DMSO only were transferred by a Pintool station (Kalypsys, San Diego, CA). One ul of 1 uM (final concentration) of Retinol was added right after the compound addition by using a Flying Reagent Dispenser (FRD) (Aurora Discovery, San Diego, CA). After 6 hr incubation at 37 C and 5% CO2, 5 uL of Amplite Luciferase reagent (AAT Bioquest Inc. Sunnyvale, CA) was added to each assay plate using an FRD. Luminescence was quantified on a ViewLux plate reader (PerkinElmer, Waltham, MA) after 30 min incubation at room temperature.
Potency is read from the fitted curve at half-maximal effect.

| SMILES | Potency |
| --- | --- |
| Nc1ccc(Br)cc1 | inactive |
| COC(=O)c1ccccc1C(=O)OC | inactive |
| CN(C)N=O | inactive |
| CC(C)(Cl)Cl | inactive |
| Cc1ccc([N+](=O)[O-])cc1C | inactive |
| C1CC2OC2CC1C1CO1 (stereo not given) | inactive |
| Cc1cc(Cl)ccc1O | inactive |
| Nc1ccc(Cc2ccc(N)cc2)cc1 | inactive |
| O=S(=O)(c1ccc(O)cc1)c1ccc(O)cc1 | inactive |
| Cc1cc(-c2cc(C)c(N)c(C)c2)cc(C)c1N | inactive |
| Nc1ccc(Oc2ccc(N)cc2)cc1 | inactive |
| C#CCN(C)[C@H](C)Cc1ccccc1 | inactive |
| Cc1ccccc1O | inactive |
| C1CN2CCN1CC2 | inactive |
| Cn1cc(-c2ccccc2)c(=O)c(-c2cccc(C(F)(F)F)c2)c1 | inactive |
| C=CC(N)=O | inactive |
| O=[N+]([O-])c1ccc([As](=O)(O)O)cc1 | inactive |
| CCOC(=O)c1ccccc1C(=O)OCC | inactive |
| CC(C)N1C(=O)c2ccccc2NS1(=O)=O | inactive |
| CN(C)CCO | inactive |

| SMILES | Potency |
| --- | --- |
| c1ccc2c(c1)Oc1ccccc1O2 | inactive |
| CC(Oc1ccc(Cl)cc1Cl)C(=O)O (stereo not given) | inactive |
| NCC(O)c1ccc(O)cc1 (stereo not given) | inactive |
| CC(C)(C)OOC(=O)c1ccccc1 | inactive |
| OC(O)C(Cl)(Cl)Cl | inactive |
| CC(C)(C)C(O)(CCc1ccc(Cl)cc1)Cn1cncn1 (stereo not given) | inactive |
| Cc1[nH]c(=O)n(C(C)(C)C)c(=O)c1Cl | inactive |
| O=C(NC(=O)c1c(F)cccc1F)Nc1cc(Cl)c(OC(F)(F)C(F)C(F)(F)F)cc1Cl (stereo not given) | inactive |
| CC(C)C#N | 16.3 µM (active) and inactive |
| CCCN(CCC)N=O | inactive |
| Clc1ccccc1Cl | inactive |
| [O-][Cl+2]([O-])O | inactive |
| CCCC1COC(Cn2cncn2)(c2ccc(Cl)cc2Cl)O1 (stereo not given) | inactive |
| O=Cc1cccc(Oc2ccccc2)c1 | inactive |
| c1ccc(-c2ccccc2)cc1 | inactive |
| CON(C)C(=O)Nc1ccc(Cl)c(Cl)c1 | inactive |
| COCCl | inactive |
| O=c1[nH]c(=O)[nH]c(=O)[nH]1 | inactive |
| CN=C=S | inactive |
| CCCCN(CC)C(=O)SCCC | inactive |
